Test results published in PMC5540273 (PLoS ONE, 2017).

Key:
Conditions in all cases: concentration: 1 μM, replicates: in singlicate; n = 1
PIP5K2C = tested on: T1, PIP5K2C
T1 construct: gene PIP4K2C

PKAC-alpha = tested on: T2, PKAC-alpha
T2 construct: gene PRKACA

PKAC-beta = tested on: T3, PKAC-beta
T3 construct: gene PRKACB

PKMYT1 = tested on: PKMYT1
PKN1 = tested on: PKN1
PKN2 = tested on: PKN2
PLK1 = tested on: PLK1
PLK2 = tested on: PLK2
PLK3 = tested on: PLK3
PLK4 = tested on: PLK4
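Further: KINOMEscan kinase panel screen.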

SMILES	%Inh (PIP5K2C) [%]	%Inh (PKAC-alpha) [%]	%Inh (PKAC-beta) [%]	%Inh (PKMYT1) [%]	%Inh (PKN1) [%]	%Inh (PKN2) [%]	%Inh (PLK1) [%]	%Inh (PLK2) [%]	%Inh (PLK3) [%]	%Inh (PLK4) [%]
COc1ccc(NC(=O)c2ccc(-c3cc(-c4nnc(C)o4)ccc3C)cc2)cc1 [GW595885]	4	0	13	0	0	0	0	0	0	0
Fc1ccc(-c2ncn(CCCNCc3ccccc3)c2-c2ccncc2)cc1	3	26	6	27	23	1	0	5	13	32
Cl.Cl.c1ccc(-c2cc3ccncc3cc2OC2CCNCC2)cc1 [GSK1122999]	6	0	9	14	0	19	5	0	0	9
COc1ccc(NC(=O)Nc2ccc(C)c(-c3ccc(C(=O)Nc4ccncc4)cc3)c2)cc1 [GSK1398475]	0	8	0	0	0	0	0	0	0	0
C[C@@H]1CCN(C(=O)CO)C[C@@H]1N(C)c1ncnc2[nH]ccc12	0	0	93.7	100	20	21	0	0	12	3
